Results reported in PubChem BioAssay.
Inconclusive results are not listed. The source made the active and inactive calls.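 How the source made its calls, unless noted: active means normalized viability below 100% at a tested concentration; inactive means the rest.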

Columns and labels:
[1] = stimulators of nuclear beta-catenin in C2C12, primary screen, imaging, WNT3A-conditioned medium, mouse C2C12, NPC library (AID 1117326; in the data active means nuclear beta-catenin stimulation mostly above about 4.2%, no sharp cut-off; inactive means mostly below about 10%); settings: stronger effect = higher value
[2] = stimulators of insulin release from INS-1E, primary screen, cell-based, 5 mM glucose, NPC library (AID 1117329;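 active means compound raises insulin release from rat beta cells at 5 mM glucose, no numeric limit stated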); settings: rat INS-1E insulin secretion, at 10 µM, stronger effect = higher value
[3] = growth inhibition of GSK3B-pretreated HCT116 cells – cell-based, CellTiter-Glo, 0.2 to 20 µM (AID 1117336;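 active means compounds lowering colon cancer cell viability after pretreatment blocking the GSK3B kinase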); settings: HCT116 viability after GSK3B inhibitor, at 20 µM, stronger effect = higher value
[4] = inhibition of endothelial tube formation, primary screen, imaging, VEGF stimulated, CD31 staining, tube area, NPC library (AID 1117340;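 active means compound that reduces growth-factor-driven endothelial tube area in a mixed cell culture, no cutoff stated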); settings: VEGF-stimulated ADSC/ECFC co-culture, at 10 µM, stronger effect = higher value
[5] = glucagon-like peptide 1 release enhancers, primary assay, NCI-H716 cell line, NPC library (AID 1117341;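 active means compound raises GLP1 secretion from the human gut endocrine cells, with no numeric limit stated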); settings: NCI-H716 cells, at 10 µM, stronger effect = higher value
[6] = HCT116 colon cancer cell growth inhibition, primary screen, CellTiter-Glo luminescence, NPC library (AID 1117342;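 active means compounds that lower survival of HCT116 colon cancer cells in the luminescence readout, no numeric limit stated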); settings: at 20 µM (top of the series)
[7] = CellTiter-Glo luminescent readout of SW480 viability loss, NPC library primary (AID 1117343;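 active means compounds that lower viability of the colon cancer cells in the luminescence readout, with no numeric limit stated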); settings: CellTiter-Glo luminescence; at 20 µM (top of the series) unless noted
[8] = decreased DLD-1 cellular survival, CellTiter-Glo luminescent readout, NPC compound collection, primary HTS (AID 1117346;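 active means compounds that lower survival of DLD-1 colon cancer cells in the luminescence readout, no cutoff given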); settings: DLD-1 viability, CellTiter-Glo luminescence; at 20 µM (top of the series)
[9] = growth inhibition of DIPG glioma cells, dose response, cell-based, JHH-DIPG-1, MIPE4.0, CellTiter-Glo, qHTS (AID 1347062; cut-off not given, nearly all actives have AC50 up to about 27 µM); settings: JHH-DIPG-1 viability, CellTiter-Glo ATP luminescence
[10] = growth inhibition of DIPG glioma cells, dose response, cell-based, SU-DIPG-IV, MIPE4.0, CellTiter-Glo, qHTS (AID 1347063; cut-off not given, nearly all actives have AC50 up to about 30 µM;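 further: compound exposure lasted 48 hours before the viability readout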); settings: SU-DIPG-IV viability, CellTiter-Glo ATP luminescence
[11] = SU-DIPG-VI glioma cell viability, MIPE4.0 library, CellTiter-Glo luminescence, qHTS (AID 1347066; cut-off not given, nearly all actives have AC50 up to about 30 µM;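 further: cells exposed to compound for 48 hours before readout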); settings: CellTiter-Glo ATP luminescence
[12] = sensitizers of A549 cells to miR-34 induction, primary screen, imaging, A549 dox-inducible miR-34, nuclei and caspase counts (AID 1347080;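 active means compounds whose cell count with miR-34 switched on is under 0.7 times the count with it off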); settings: A549 miR-34 inducible, Hoechst nuclei count, 48 h
[13] = survival rescue of mitochondrial mutant cells in low glucose, primary screen, MELAS cybrids, Rieske KO mouse fibroblasts, CellTiter-Glo (AID 1508586;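 active means mean z-score across replicates of 1.96 or higher in either the MELAS or the Rieske mutant cell line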;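 further: z relative to plate mean and SD of compound and empty wells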)
[14] = ovarian cancer cell viability with rucaparib, profiling panel, oncology-focused library, rucaparib conditional (AID 1508598); settings: patient-derived ovarian cancer cells, CellTiter-Glo viability, 144 h, stronger effect = lower value
[15] = MELAS cybrid survival, CellTiter-Glo 48 h, stronger effect = higher value
[16] = Rieske KO mouse fibroblast survival, CellTiter-Glo 72 h

NC(=O)Cc1cccc(C(=O)c2ccccc2)c1N
8200: cell count ([12]; measured here: total cells without miR-34 induction)
7400: cell count ([12]; measured here: total cells with miR-34 induction, stronger effect = lower value)
0.903: fold change ([12]; measured here: relative caspase fold change +Dox/-Dox)
inactive: nuclear beta-catenin stimulation ([1]; at 10 µM) 3% | insulin secretion stimulation [2] -0.1% | viability decrease [3] 4.9% | tube area decrease [4] 12.4% | GLP1 secretion stimulation [5] -1.1% | inhibition of viability [6] -6.03% | viability decrease (inhibition) [7] -28.7% | viability decrease (inhibition) [8] 6.9% | outcome [9] | outcome [10] | outcome [11] | fold change ([12]; stronger effect = lower value, cell number ratio, induced over uninduced) 0.902 | z-score [13, 15] -0.418
-0.195: z-score [13, 16]
2.6%: nuclear beta-catenin stimulation ([1]; stimulation, at 2 µM)

COc1nc(N)nc2c1ncn2[C@@H]1O[C@H](CO)[C@@H](O)[C@@H]1O
active: viability ([14]; at 0.00488 µM, OCI-C5x cells, without rucaparib) 98% | viability ([14]; at 0.00488 µM, OCI-P5x cells, without rucaparib) 97.2% | viability ([14]; at 0.0195 µM, OCI-C5x cells, without rucaparib) 96.1% | viability ([14]; at 0.0195 µM, OCI-P5x cells, with rucaparib 20 µM, 100% = cells with rucaparib alone) 94% | viability ([14]; at 0.0781 µM, OCI-C5x cells, without rucaparib) 99.7% | viability ([14]; at 0.0781 µM, OCI-P5x cells, with rucaparib 20 µM, 100% = cells with rucaparib alone) 94.2% | viability ([14]; at 0.313 µM, OCI-C5x cells, without rucaparib) 90.4% | viability ([14]; at 0.313 µM, OCI-P5x cells, with rucaparib 20 µM, 100% = cells with rucaparib alone) 98% | viability ([14]; at 0.313 µM, OCI-P5x cells, without rucaparib) 97% | viability ([14]; at 1.25 µM, OCI-C5x cells, without rucaparib) 83.3% | viability ([14]; at 1.25 µM, OCI-P5x cells, with rucaparib 20 µM, 100% = cells with rucaparib alone) 90.5% | viability ([14]; at 1.25 µM, OCI-P5x cells, without rucaparib) 90.1% | viability ([14]; at 5 µM, OCI-C5x cells, with rucaparib 10 µM, 100% = cells with rucaparib alone) 92.9% | viability ([14]; at 5 µM, OCI-C5x cells, without rucaparib) 84.3% | viability ([14]; at 5 µM, OCI-P5x cells, with rucaparib 20 µM, 100% = cells with rucaparib alone) 80.3% | viability ([14]; at 5 µM, OCI-P5x cells, without rucaparib) 90%
0.487: z-score [13, 16]
0.8%: nuclear beta-catenin stimulation ([1]; stimulation, at 2 µM)
inactive: nuclear beta-catenin stimulation ([1]; at 10 µM) 2.7% | insulin secretion stimulation [2] -1.9% | viability decrease [3] -1.5% | tube area decrease [4] 5.7% | GLP1 secretion stimulation [5] 0.9% | inhibition of viability [6] -1.43% | viability decrease (inhibition) [7] -15.5% | viability decrease (inhibition) [8] -11.9% | outcome [9] | outcome [10] | outcome [11] | z-score [13, 15] 0.551 | viability ([14]; at 0.000305 µM, OCI-C5x cells, with rucaparib 10 µM, 100% = cells with rucaparib alone) 129% | viability ([14]; at 0.000305 µM, OCI-C5x cells, without rucaparib) 109% | viability ([14]; at 0.000305 µM, OCI-P5x cells, with rucaparib 20 µM, 100% = cells with rucaparib alone) 104% | viability ([14]; at 0.000305 µM, OCI-P5x cells, without rucaparib) 107% | viability ([14]; at 0.00122 µM, OCI-C5x cells, with rucaparib 10 µM, 100% = cells with rucaparib alone) 114% | viability ([14]; at 0.00122 µM, OCI-C5x cells, without rucaparib) 106% | viability ([14]; at 0.00122 µM, OCI-P5x cells, with rucaparib 20 µM, 100% = cells with rucaparib alone) 101% | viability ([14]; at 0.00122 µM, OCI-P5x cells, without rucaparib) 105% | viability ([14]; at 0.00488 µM, OCI-C5x cells, with rucaparib 10 µM, 100% = cells with rucaparib alone) 108% | viability ([14]; at 0.00488 µM, OCI-P5x cells, with rucaparib 20 µM, 100% = cells with rucaparib alone) 101% | viability ([14]; at 0.0195 µM, OCI-C5x cells, with rucaparib 10 µM, 100% = cells with rucaparib alone) 112% | viability ([14]; at 0.0195 µM, OCI-P5x cells, without rucaparib) 102% | viability ([14]; at 0.0781 µM, OCI-C5x cells, with rucaparib 10 µM, 100% = cells with rucaparib alone) 113% | viability ([14]; at 0.0781 µM, OCI-P5x cells, without rucaparib) 101% | viability ([14]; at 0.313 µM, OCI-C5x cells, with rucaparib 10 µM, 100% = cells with rucaparib alone) 101% | viability ([14]; at 1.25 µM, OCI-C5x cells, with rucaparib 10 µM, 100% = cells with rucaparib alone) 102%
